Screens: PubChem, National Center for Advancing Translational Sciences (NCATS)
An excerpt weighted towards active compounds, which were near 7.4% of everything screened.
HEK cytotox: Cytotoxic Profiling in HEK 293 Cell Line of Diverse Libraries Using Quantitative High-Throughput Screening. HEK 293 viability, ATP luminescence (CellTiter-Glo), 48-72 h. Potency, µM (doses to about 115 µM), inactives show top-dose activity change, negative = cytotoxicity, most hits filed as inhibitors. 94,000 tested, 6.6% active. AID 1345083, 2018; note: nearly all actives have a fitted effect of over 60% in size
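Pintool-delivered compounds were incubated with HEK 293 cells (250 cells/well) at 37 degree Celsius for 48 or 72 hr. ATP-dependent luminescence (CellTiter-Glo) then reported remaining viable cells.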
SNCA viab count: GF-AFC viability counterscreen for inhibitors of alpha-synuclein gene (SNCA) expression; Potency, µM (highest dose often 57.1 µM), for inactives: top-dose activity change, negative = cytotoxicity, usual class: cytotoxic; 150,000 tested, 0.12% active; HEK-293-SNCA-luc viability, GF-AFC fluorescence, 24 h;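 note: 0% = DMSO-treated cells and -100% = medium-only wells without cells; nearly all actives have a fitted effect of over 30% in size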
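HEK-293-SNCA-luc cells (1500/well) plated 24 h, then exposed 24 h to a dilution series; GF-AFC added 30 min at 37C, fluorescence 405/540 nm; normalised to medium-only and DMSO wells, Hill fit.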
hNpr1 antagonist: Natriuretic polypeptide receptor (hNpr1) antagonism - Primary qHTS; Potency, µM (highest dose often 46.3 µM), without a hit: top-dose activity change, negative = inhibition, actives largely listed as inhibitors; AID 1347048, 2019; 76,000 tested, 1.6% active; Atrial natriuretic peptide receptor 1 (Homo sapiens), P16066; HEK293 hNpr1 GloSensor cGMP, ANP-stimulated luminescence; calls by dose curve; note: nearly all actives have a fitted effect of over 60% in size
Target sequence (P16066 whole entry, looked up): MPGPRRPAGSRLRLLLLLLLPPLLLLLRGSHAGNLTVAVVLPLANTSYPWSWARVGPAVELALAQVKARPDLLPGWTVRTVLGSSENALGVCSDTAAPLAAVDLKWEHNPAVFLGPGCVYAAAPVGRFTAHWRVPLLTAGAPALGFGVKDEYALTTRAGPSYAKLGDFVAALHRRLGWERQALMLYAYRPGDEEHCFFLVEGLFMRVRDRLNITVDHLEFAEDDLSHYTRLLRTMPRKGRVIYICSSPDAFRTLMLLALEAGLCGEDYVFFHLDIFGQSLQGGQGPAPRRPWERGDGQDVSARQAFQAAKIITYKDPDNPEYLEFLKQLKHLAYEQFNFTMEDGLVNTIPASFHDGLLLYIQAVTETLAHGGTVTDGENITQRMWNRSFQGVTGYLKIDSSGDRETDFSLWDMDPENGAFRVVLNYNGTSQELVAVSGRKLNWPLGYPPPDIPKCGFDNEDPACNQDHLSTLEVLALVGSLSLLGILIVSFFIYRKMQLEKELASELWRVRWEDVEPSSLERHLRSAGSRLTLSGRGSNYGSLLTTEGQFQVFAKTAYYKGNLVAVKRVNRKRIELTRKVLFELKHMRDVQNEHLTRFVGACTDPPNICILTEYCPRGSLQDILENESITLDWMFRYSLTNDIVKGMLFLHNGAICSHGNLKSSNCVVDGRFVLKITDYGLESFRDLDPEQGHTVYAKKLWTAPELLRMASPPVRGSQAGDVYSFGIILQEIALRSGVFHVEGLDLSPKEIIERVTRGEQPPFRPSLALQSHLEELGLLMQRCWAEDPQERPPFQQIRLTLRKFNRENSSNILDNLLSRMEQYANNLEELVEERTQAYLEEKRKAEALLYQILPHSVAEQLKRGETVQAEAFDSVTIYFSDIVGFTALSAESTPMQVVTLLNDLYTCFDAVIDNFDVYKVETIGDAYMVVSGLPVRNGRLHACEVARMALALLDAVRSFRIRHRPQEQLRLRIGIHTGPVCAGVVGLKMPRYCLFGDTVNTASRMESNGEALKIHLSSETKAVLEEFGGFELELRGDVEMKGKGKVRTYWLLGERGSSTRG
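Compound pre-incubated 30 min at room temperature on GloSensor-loaded HEK293 cells stably carrying hNpr1 and the pGS-40F cGMP biosensor. Stimulation uses hNppA at 0.1 nM final; luminescence is taken at baseline and 20 min post-agonist.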
3T3 cytotox: Cytotoxic Profiling in NIH 3T3 Cell Line of Diverse Libraries Using Quantitative High-Throughput Screening; 94,000 tested, 4.3% active; Potency, µM (doses to about 96.7 µM), without a hit: top-dose activity change, negative = cytotoxicity, hits mostly inhibitors; NIH 3T3 viability, CellTiter-Glo ATP luminescence, 48-72 h; note: nearly all actives have a fitted effect of over 55% in size
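Cells were seeded at 400 per well, treated with pin-transferred compound, and kept 48 or 72 hr at 37 °C before CellTiter-Glo addition and luminescence imaging of cellular ATP.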
SNCA expr inh: Primary qHTS assay for inhibitors of alpha-synuclein gene (SNCA) expression; HEK-293 SNCA-luciferase knock-in, luminescence, 24 h; Potency, µM (top dose mostly 57.2 µM), without a hit: at the top dose activity change, negative = inhibition, usual class: inhibitors; 140,000 tested, 0.17% active;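 note: plate controls were DMSO cells for no effect and cell-free wells for full effect; nearly all actives have a fitted effect of over 45% in size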
Luciferase inh: Firefly luciferase inhibition profiling of diverse chemical library using quantitative high-throughput screening | 76,000 tested, 2.5% active | purified P. pyralis luciferase, luminescence, biochemical | Potency, µM (highest dose often 115 µM), hits mostly inhibitors; note: nearly all actives have a fitted effect of over 65% in size
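FLuc 10nM, D-luciferin 10uM, ATP 10uM, Mg acetate 10mM, Tris acetate pH 7.5, Tween/BSA; cpd qHTS; enzyme added last; CCD luminescence.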
Active calls of the source: *; i = inactive; ? = inconclusive; . = no result given; ! = a repeat was not active; [ ] = another dose, or the depositor's remark. Unless noted, calls come from the whole dose curve; as a rule, active = well fitted curve in the direction sought with a large enough effect; inconclusive = small, poorly fitted or top-dose-only effect, or another doubt; inactive = no such curve, though single readings can be large; an effect the other way counts as inactive or inconclusive. Unless noted, % is set by controls: 0 for no effect and ±100 for the full control effect; potency is the fitted concentration of half-maximal effect.

SMILES	HEK cytotox	SNCA viab count	hNpr1 antagonist	3T3 cytotox	SNCA expr inh	Luciferase inh
CS[C@H]1SC[C@@H]2C(=O)N(C)[C@H](C(C)C)C(=O)OC[C@H](NC(=O)c3cnc4ccccc4n3)C(=O)N[C@H](C)C(=O)N(C)[C@@H]1C(=O)N(C)[C@H](C(C)C)C(=O)OC[C@H](NC(=O)c1cnc3ccccc3n1)C(=O)N[C@H](C)C(=O)N2C	.	0.019µM*	.	.	0.0061µM*	.
Cc1ccc(C(=O)N2CCC3(CC2)CC(c2cccc(C(F)(F)F)c2)=NO3)cc1	45µM*!	-2%	-26%	?	-24%	i
O=C1CC2(CCN(C(=O)C3CCN(C(=O)Cc4cccc(Cl)c4)CC3)CC2)Oc2ccccc2N1	40µM*	-9%	.	?	-26%	.
O=C(Nc1ccc(F)cc1)C1CCN(c2ccnc3ccnn23)CC1	?	-3%[87.6 µM]	.	?	-4%[87.6 µM]	.
CC(=O)N1CCC(N2CC[C@H](c3nc4ccccc4s3)C2)CC1	-11%[172 µM]	-8%[87.6 µM]	2%[70.6 µM]	i	41%[87.6 µM]	?
C[C@H]1CCCN1C(=O)c1nnc(CNc2ccc(OC(F)(F)F)cc2)n1-c1ccccc1	?	-2%	0%	-22%	-15%	i
COC(=O)c1ccc2nc(C[C@@H]3C[C@@H](C(C)C)[C@H](CNC4CCOCC4)C=C3C)[nH]c2c1	?	-1%	1%	?	3%	i
COc1ccc(CNC(=O)C2CCN(c3nccc(Nc4ccccc4OC)n3)CC2)cc1	?	-26%	.	?	-10%	.
CCOC(=O)C1CCN(C(=O)c2ccc3oc(-c4cccnc4)nc3c2)CC1	0%	-1%	.	0%	-5%	.
COc1ccccc1CC(=O)N1CCC(Cc2nc(-c3ccccc3)no2)CC1	?	-15%	?	?	-21%	i
CCCN1CCC(N2CCC3(CC2)CC2C(=O)N(CC)C(=O)N2C3)CC1 (stereo unspecified)	-5%	0%	.	3%	-18%	.
O=C(Cc1ccccc1)N1C[C@@H](CO)[C@@H]2Oc3ccc(Cl)cc3[C@@H]21	79µM*	.	.	?	.	.
CCOC(=O)C1(Cc2cccc(OC)c2)CCCN(C(=O)COc2ccccc2)C1 (stereo unspecified)	?	-2%	-2%	-13%	198%	35µM*
Cc1nn2c(c1-c1ccnn1C(C)C)N(Cc1ccc(O)cc1)CCC2	?	6%[87.6 µM]	-7%[70.6 µM]	?	6%[87.6 µM]	i
Clc1ccc(-c2cnc([C@@H]3COCCN3Cc3ccccc3)[nH]2)cc1	89µM*	-13%[87.6 µM]	?	?	?	i
COc1ccccc1-c1ccc(CN2CCC(NC(=O)c3ccc(C(F)(F)F)cc3)C2)cc1 (stereo unspecified)	25µM*	.	.	?	.	.
COc1ccc(-n2c(=O)c(C(=O)N(C)C)nc3cccnc32)cc1	4%[172 µM]	8%[87.6 µM]	.	i	-4%[87.6 µM]	.
O=C(NCCn1ccn2nc(-c3ccc(F)cc3)cc2c1=O)c1n[nH]c2c1CCCC2	?	-5%	?	?	54%	0.4µM*
COc1ccc(C2=NOC3(CCN(C(=O)c4ccc5c(c4)OCO5)C3)C2)cc1 (stereo unspecified)	?	-4%	-10%	?	24%	i
CC1(COCC2CC2)COc2ccc(C(=O)Nc3ccccc3)cc2N1 (stereo unspecified)	?	-12%[87.6 µM]	-30%[70.6 µM]	?	8%[87.6 µM]	22µM*
Cc1ccc(-n2cc(CN3CCN4CCCC4C3)c(-c3cccc(C)c3)n2)cc1 (stereo unspecified)	28µM*	-7%	-3%	25µM*	0%	?
CC(C)=CCC[C@](C)(O[C@@H]1O[C@H](CO[C@@H]2OC[C@@H](O)[C@H](O)[C@H]2O)[C@@H](O)[C@H](O)[C@H]1O)[C@H]1CC[C@]2(C)[C@@H]1[C@H](O)C[C@@H]1[C@@]3(C)CC[C@H](O[C@@H]4O[C@H](CO)[C@@H](O)[C@H](O)[C@H]4O[C@@H]4O[C@H](CO)[C@@H](O)[C@H](O)[C@H]4O)C(C)(C)[C@@H]3CC[C@]12C	.	-1%[23.9 µM]	.	.	.	.
O=C(Nc1ccccc1)N1CCC(c2nn(-c3ccccn3)c(=O)[nH]2)CC1	i	-1%	.	-15%	-24%	.
CC1=C[C@@H](CNCc2ccco2)[C@H](C(C)C)C[C@H]1Cc1nnc(C(C)(C)C)o1	63µM*	-27%[87.6 µM]	1%[70.6 µM]	100µM*	?	i
CN1CCC(N[C@H]2C[C@@H](Cc3cc(CN(C)Cc4ccccc4)on3)C2(C)C)CC1	40µM*	-11%[87.6 µM]	-18%[70.6 µM]	28µM*	-19%[87.6 µM]	i
SMILES	HEK cytotox	SNCA viab count	hNpr1 antagonist	3T3 cytotox	SNCA expr inh	Luciferase inh
O=c1cc(-c2cccnc2)oc2c(-c3ccccc3F)nccc12	?	-17%[87.6 µM]	1%[70.6 µM]	20µM*	?	i
O=C(c1cccc(Cl)c1)N1CCCN(c2ccc3nnc(C4CC4)n3n2)CC1	-7%	.	.	-24%	.	.
O=C(NCCc1ccc(Cl)cc1)c1ccc2nnc(CC3CC3)n2c1	?	6%	.	?	-5%	.
COCCCNc1nc(-c2c(C)noc2C)cc2cc(CN(C)C)oc12	-29%[172 µM]	0%[87.6 µM]	4%[70.6 µM]	?	39%[87.6 µM]	i
COc1ccc(-c2cc(N3CCCC(NC(=O)c4ccc(F)c(F)c4)C3)n[nH]2)cc1 (stereo unspecified)	?	-20%	-21%	?	35%	?
Cc1ccccc1-n1nc(C)c([C@H]2C=C[C@@H](OC(=O)NC(C)C)C2)c1C	?	-5%[87.6 µM]	-13%[70.6 µM]	25µM*	-8%[87.6 µM]	i
O=C(NCc1cccc(C(F)(F)F)c1)c1nc2sccn2c1-c1cccc(C(F)(F)F)c1	35µM*	8%	.	?	?	.
COc1cccc(OCC2CN(Cc3cccc(C(F)(F)F)c3)C(=O)c3c(ccnc3-c3ccc(OCC(=O)O)cc3)O2)c1OC (stereo unspecified)	5%	2%	0%	?	38%	45µM*
C[C@H]1CCCN1C(=O)c1nnc(COc2ccccc2)n1-c1ccccc1	?	-4%[87.6 µM]	-13%[70.6 µM]	89µM*	6%[87.6 µM]	i
CN1CCN(Cc2nc(C3(O)CCN(Cc4ccccc4)CC3)cs2)CC1	?	-10%[87.6 µM]	3%[70.6 µM]	?	-1%[87.6 µM]	i
CC1(C(=O)N2CCC(c3ccccc3)CC2)CCc2cnc(Nc3ccncc3)nc21 (stereo unspecified)	71µM*	?	?	?	-30%[87.6 µM]	i
COc1ccc(F)cc1-c1ccc(CN2CCC(N[S+](=O)([O-])c3cccs3)C2)cc1 (stereo unspecified)	40µM*	.	.	?	.	.
Cc1ccc(-c2cc3c(=O)n(CCNC(=O)c4ccc(Cl)cc4)ccn3n2)c(C)c1	40µM*	-4%	-26%	?	6%	i
COc1ccc(-c2noc(CC3CCN(C(=O)Cc4ccsc4)CC3)n2)cc1	45µM*	-15%	?	?	-28%	i
CC(C)Cn1c(=O)c(C(=O)NCCCc2ccccc2)nc2cccnc21	?	-4%	.	?	-4%	.
